proKLK7 act: activators of human kallikrein-7 zymogen. hit rate 0.9% among 370,000. activation, % at 7 µM. purified proKLK7, EDANS-DABCYL substrate fluorescence; 100% is mature enzyme control, 0% vehicle. P49862;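 active means activation above the mean of all tested compounds plus 3 SD, computed per campaign excluding outliers beyond control limits, cut at about 13% in these data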
ADAM17 inh: inhibits human ADAM17; P78536; recombinant ADAM17, EDANS/DABCYL FRET peptide cleavage; inhibition, % at 6.95 µM; hit rate 0.83% among 370,000; AID 720648;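 active means inhibition above the mean of compounds lying between control limits plus 3 SD, set per campaign, cut at about 8.5% in these data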
ADAM10 inh: ADAM10 inhibition, QFRET primary screen; inhibition, % at 7 µM; recombinant ADAM10, EDANS/DABCYL FRET peptide cleavage, 3 h; AID 720582; hit rate 0.62% among 370,000;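 active means inhibition above a per-campaign cutoff equal to the mean of compounds falling between control-based bounds plus 3 SD, cut at about 20% in these data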
NR3A LBD binder: NR3A (human) ligand-binding domain modulation | NR3A LBD differential scanning fluorimetry, Tm shift; 0% = protein alone, 100% = glycine-bound protein | Tm shift relative to glycine control, % at 25 µM | hit rate 2.5% among 340,000;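 active means melting temperature shift of at least 10% of the positive control shift, at one fixed dose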
FAS-TE inh: FAS thioesterase (human) inhibition. P49327. recombinant FAS-TE, OMFH fluorogenic substrate, fluorescence endpoint. inhibition, % at 15 µM. hit rate 0.67% among 360,000;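 active means compounds whose normalised, plate-corrected inhibition of enzyme fluorescence in the single-dose primary screen is 50% or more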
proKLK7 act conf: proKLK7 activation, confirmation | shares compounds with proKLK7 act | purified proKLK7, EDANS-DABCYL substrate fluorescence; scaled: vehicle 0, mature enzyme 100 | activation, % at 7 µM | hit rate 68% among 3,200;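 active means activation, as change over the incubation, above the mean of all tested compounds plus 3 SD, cut at about 13% in these data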
EDANS-DABCYL int: optically interferes with EDANS-DABCYL signal, flagging KLK7 hits | activation, % at 7 µM | EDANS-DABCYL substrate fluorescence interference, no enzyme, 4 h; solvent 0%, active enzyme control 100% | shares compounds with proKLK7 act | hit rate 80% among 3,200 | AID 686952;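 active means activation above the all-compound mean plus 3 SD, ignoring values outside control-based bounds, cut at about 4.8% in these data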;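 further: value is the 4 h activation minus the activation read at time zero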
K7 EDANS ctr: EDANS fluorescence interference in dose response, no enzyme; shares compounds with proKLK7 act; EDANS-DABCYL peptide fluorescence interference; EC50, µM; hit rate 20% among 250;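 active means compounds that raise the fluorescence signal in this interference counterscreen, with EC50 at or below 10 µM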;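 further: intact quenched peptide substrate alone read at 355 nm excitation and 520 nm emission; signal is fluorescence gain from T0 to T4 after four hours at room temperature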
A number is an active result; 0 = inactive; - = no result shown. In the library only some 4.6% were active in any assay of this set; here they are far more common.

SMILES	proKLK7 act	ADAM17 inh	ADAM10 inh	NR3A LBD binder	FAS-TE inh	proKLK7 act conf	EDANS-DABCYL int	others
COc1ccccc1C(=O)NC1CCCCN(Cc2ccc(C)cc2)C1=O (stereo not given)	0	0	0	-	-	-	-
N#Cc1c(NC(=O)CCN2C(=O)c3ccccc3C2=O)oc(-c2ccccc2)c1-c1ccccc1	0	0	0	0	0	-	-
COC(=O)CNC(=O)[C@H](Cc1ccccc1)NC1(C(=O)NCCc2c[nH]c3ccccc23)CCCCC1	-	0	0	-	-	-	-
Cc1ccc(S(=O)(=O)CCC(=O)Oc2ccc3c(C)cc(=O)oc3c2)cc1	24	0	0	0	0	123	109
COc1cc2ccccc2nn1	23	0	0	0	0	33	39
COc1ccc(N(C)C(=S)Nc2ccc3nc(C)c(C)nc3c2)cc1	14	0	0	0	0	0	15
NS(=O)(=O)c1ccc(NC(=S)N2CCN(c3ccc(Cl)c(Cl)c3)CC2)cc1	0	0	0	0	0	-	-
CC1CN(C(=O)COC(=O)c2cc3ccccc3cc2O)CC(C)O1 (stereo not given)	14	0	0	0	0	17	17
CCN1CCN(Cc2c(O)ccc3c(C)cc(=O)oc23)CC1	44.0	0	0	0	0	70.7	72.9
CCOC(=O)c1cc2c(=O)n3cccc(C)c3nc2n(CCOC)c1=NC(C)=O	15	0	0	0	0	0	9.4
CSc1nc(O)c(/C=C2\C=Nc3ccccc32)[nH]1	0	0	0	0	0	-	-
CC1CCN(CCCNC(=O)c2cc3c(s2)-c2ccccc2OC3)CC1	75	0	0	0	0	74	74
COc1ccc(/C=N/Nc2snc(SC)c2C#N)cc1OC	16.2	0	0	0	0	0	0
Cc1c(Br)c(=O)oc2c(Br)c(O)ccc12	25.6	0	0	0	0	15.4	24.9
COc1cc(-c2ccc3oc(-c4cccc(C)c4)c(C#CC4(O)CCCCC4)c3c2)cc(OC)c1OC	83.1	0	0	0	0	0	0
CCC(CC)COC(=O)C1=C(C)NC(=O)NC1c1ccc(OC)cc1 (stereo not given)	0	0	0	0	0	-	-
C/C(=N\Nc1cccc(C(=O)O)c1)c1cc2ccccc2o1	0	0	0	0	0	-	-
CCNC(=S)NNC(=O)c1cc(-c2cccc(OCC)c2)nc2ccccc12	0	0	0	0	0	-	-
COc1ccc(C(C)c2cn(C)c3ccccc23)cc1 (stereo not given)	0	0	0	-	-	-	-
COc1ccccc1C(=O)Oc1ccc2ccc(=O)oc2c1	356.2	0	0	0	0	692.8	694.3
OCCCNc1ncnc2sc(-c3ccccc3)cc12	0	0	0	0	0	-	-
CCCCCCNC(=O)C1CSCCS(=O)(=O)N1Cc1ccc(F)cc1 (stereo not given)	0	0	0	-	-	-	-
COc1cc2ccc(=O)oc2c(O[C@@H]2O[C@H](CO)[C@@H](O)[C@H](O)[C@H]2O)c1O	68	0	0	0	0	69	67
COc1ccc(S(=O)(=O)N2CCN(C(=O)CSc3nc4ccccc4nc3N3CCCCC3)CC2)cc1	0	0	0	-	-	-	-
CN(C)[C@@H]1CCN(c2cccc3c2S(=O)(=O)N2CC[C@H](C2)O3)C1	0	0	0	-	-	-	-
SMILES	proKLK7 act	ADAM17 inh	ADAM10 inh	NR3A LBD binder	FAS-TE inh	proKLK7 act conf	EDANS-DABCYL int	others
COc1cc2c(cc1OC)CN(Cc1ccccc1)CC2	0	0	0	0	0	-	-
Cc1ccc(NC(=O)Cn2nnc(-c3ccncc3)n2)cc1C	0	0	0	-	-	-	-
O=C(NCc1ccco1)c1cc2ccc(O)cc2oc1=O	49	0	0	0	0	58	71
COc1ccc(C2C3=C(CCCC3=O)Nc3nc(C(F)(F)F)nn32)cc1OC (stereo not given)	15	0	0	0	0	43	58
O=C(OCc1cn(Cc2ccccc2)nn1)N1CCCC1	0	0	0	-	-	-	-
O=C1c2cccc3c([N+](=O)[O-])ccc(c23)C(=O)N1c1ccccn1	0	0	0	0	0	-	-
O=C(O)C1CCCCC1C(=O)Nc1cc(Cl)ccc1Cl (stereo not given)	0	0	0	0	-	-	-
Cc1cc(N2CCN(C(=O)OC(C)(C)C)C[C@@H]2C)ccc1N1C[C@@H](C)O[C@@H](C)C1	0	0	0	-	-	-	-
CN(CCOC(=O)c1occ2ccccc12)C1CN(Cc2cn(Cc3ccccc3Cl)nn2)S(=O)(=O)C1 (stereo not given)	0	0	0	-	-	-	-
Cc1cccc(C)c1NC(=O)COC(=O)c1ccc2[nH]c3c(c2c1)CCCC3	0	0	0	0	0	-	-
Cc1ccc(-c2nc3ncccn3c2NC(=O)Nc2ccc(OC(F)(F)F)cc2)cc1	0	0	0	-	-	-	-
COC(=O)[C@]12C[C@H](CC(=O)NCCCN3CCCC3=O)C(=O)N(Cc3ccco3)C1=C[C@H](C1CCCC1)O[C@@H]2C	0	0	0	-	-	-	-
COc1ccc2[nH]c(C)c(C(=O)CN3CCc4cc(OC)c(OC)cc4C3)c2c1	17.1	0	0	0	0	0	8.4
CCc1ccc(/C=C2\Oc3c(ccc(O)c3CN3CCN(CCO)CC3)C2=O)cc1	28	0	0	0	0	0	6.5
CC(=O)Nc1c(OC(C)=O)ccc2c(C)cc(=O)oc12	175	0	0	0	0	489	515
COc1ccc(C2C(C(=O)N3CCOCC3)=C(C)NC3=C2C(=O)CC(C)(C)C3)c(OC)c1 (stereo not given)	18	0	0	0	0	31	20	K7 EDANS ctr=0
Nc1ccccc1-c1nc2ccccc2[nH]1	69	0	0	0	0	0	0
Nc1c(C(=O)NCCc2ccccc2)sc2nc(N3CCOCC3)c3c(c12)CCCC3	152	0	0	0	0	0	0
Cc1nc2sc(C(=O)c3ccccc3)c(N)c2c(C)c1C	50	0	0	0	0	0	0
COc1ccc2cc3cc(C(=O)NC(C)C)oc3nc2c1	34.5	0	0	0	0	78.1	83.0
CC(=O)Oc1cc(OC(C)=O)c2c(=O)c(-c3ccc4c(c3)OCCCO4)c(C)oc2c1	29	0	0	0	0	169	137
COCCNc1oc(-c2ccc(Cl)cc2)nc1C#N	22	0	0	0	0	13	12

Assay outcomes: PubChem BioAssay, several laboratories
